# Assay results as given in the supplement of paper PMC8728848.
# The full list was thinned out, with the strongest signals kept by preference.
# Experiments:
# Assay in all cases: glycan array binding signal (z-score within array); higher = stronger binding
# Conditions in all cases: glycan notation: IUPAC condensed, linker removed
# [1] = target: Gal(b1-4)GlcNAc(b1-3)Gal(b1-3)GalNAc
# Summary of the method: (§1)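 The Consortium for Functional Glycomics database supplied 3228 glycan arrays, of which those lacking an available protein sequence were dropped. The binding signal, a within-array Z-score, was averaged across arrays of the same protein sequence and across linkers. Negative scores can be read as non-binding.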
# [2] = target: Gal(b1-4)GlcNAc(b1-3)Gal(b1-4)Glc
# Summary of the method: as §1
# [3] = target: Gal(b1-4)GlcNAc(b1-3)Gal(b1-4)GlcNAc(b1-3)Gal(b1-4)GlcNAc(b1-3)Gal(b1-4)GlcNAc(b1-3)Gal(b1-4)GlcNAc(b1-2)[Gal(b1-4)GlcNAc(b1-3)Gal(b1-4)GlcNAc(b1-3)Gal(b1-4)GlcNAc(b1-3)Gal(b1-4)GlcNAc(b1-3)Gal(b1-4)GlcNAc(b1-6)]Man(a1-6)[Gal(b1-4)GlcNAc(b1-3)Gal(b1-4)GlcNAc(b1-3)Gal(b1-4)GlcNAc(b1-3)Gal(b1-4)GlcNAc(b1-3)Gal(b1-4)GlcNAc(b1-2)Man(a1-3)]Man(b1-4)GlcNAc(b1-4)[Fuc(a1-6)]GlcNAc
# Summary of the method: as §1
# [4] = target: Gal(b1-4)GlcNAc(b1-6)[Gal(b1-4)GlcNAc(b1-3)]GalNAc
# Summary of the method: as §1
# Gal6S(b1-4)Glc6S = target: Gal6S(b1-4)Glc6S
# Summary of the method: as §1
# [5] = target: GalNAc(b1-3)Gal(a1-4)Gal(b1-4)GlcNAc(b1-3)Gal(b1-4)Glc
# Summary of the method: as §1
# [6] = target: GalNAc(b1-4)GlcNAc(b1-2)Man(a1-3)[GalNAc(b1-4)GlcNAc(b1-2)Man(a1-6)]Man(b1-4)GlcNAc(b1-4)GlcNAc
# Summary of the method: as §1
# Glc(b1-4)Glc = target: Glc(b1-4)Glc
# Summary of the method: as §1
# [7] = target: GlcNAc(a1-4)Gal(b1-4)GlcNAc(b1-3)Gal(b1-4)[Fuc(a1-3)]GlcNAc(b1-3)Gal(b1-4)[Fuc(a1-3)]GlcNAc
# Summary of the method: as §1
# [8] = target: GlcNAc(b1-2)[GlcNAc(b1-4)]Man(a1-3)[GlcNAc(b1-4)][GlcNAc(b1-2)[GlcNAc(b1-6)]Man(a1-6)]Man(b1-4)GlcNAc(b1-4)GlcNAc
# Summary of the method: as §1
# [9] = target: GlcNAc(b1-3)Gal(b1-4)GlcNAc(b1-3)Gal(b1-4)GlcNAc(b1-3)GalNAc
# Summary of the method: as §1
# [10] = target: Neu5Ac(a2-3)Gal(b1-3)GalNAc(b1-3)Gal(a1-4)Gal(b1-4)Glc
# Summary of the method: as §1
# [11] = target: Neu5Ac(a2-3)Gal(b1-3)GlcNAc(b1-3)GalNAc
# Summary of the method: as §1
# [12] = target: Neu5Ac(a2-3)Gal(b1-4)GlcNAc(b1-2)[Neu5Ac(a2-3)Gal(b1-4)GlcNAc(b1-6)]Man(a1-6)[Neu5Ac(a2-3)Gal(b1-4)GlcNAc(b1-2)Man(a1-3)]Man(b1-4)GlcNAc(b1-4)GlcNAc
# Summary of the method: as §1
# [13] = target: Neu5Ac(a2-3)Gal(b1-4)GlcNAc(b1-3)Gal(b1-4)GlcNAc(b1-3)Gal(b1-4)GlcNAc(b1-2)Man(a1-3)[Neu5Ac(a2-3)Gal(b1-4)GlcNAc(b1-3)Gal(b1-4)GlcNAc(b1-3)Gal(b1-4)GlcNAc(b1-2)Man(a1-6)]GalNAc
# Summary of the method: as §1
# [14] = target: Neu5Ac(a2-3)[GalNAc(b1-4)]Gal(b1-4)Glc
# Summary of the method: as §1
# [15] = target: Neu5Ac(a2-6)Gal(b1-4)GlcNAc(b1-2)Man(a1-3)[Man(a1-6)]Man(b1-4)GlcNAc(b1-4)GlcNAc
# Summary of the method: as §1
# [16] = target: Neu5Ac(a2-6)Gal(b1-4)GlcNAc(b1-2)Man(a1-3)[Neu5Ac(a2-3)Gal(b1-4)GlcNAc(b1-2)Man(a1-6)]Man(b1-4)GlcNAc(b1-4)GlcNAc
# Summary of the method: as §1
# [17] = target: Neu5Ac(a2-6)Gal(b1-4)GlcNAc(b1-2)[Neu5Ac(a2-6)Gal(b1-4)GlcNAc(b1-4)]Man(a1-3)[GlcNAc(b1-4)][Neu5Ac(a2-6)Gal(b1-4)GlcNAc(b1-2)[Neu5Ac(a2-6)Gal(b1-4)GlcNAc(b1-6)]Man(a1-6)]Man(b1-4)GlcNAc(b1-4)GlcNAc
# Summary of the method: as §1
# [18] = target: Neu5Ac(a2-6)Gal(b1-4)GlcNAc(b1-3)Gal(b1-4)GlcNAc(b1-3)GalNAc
# Summary of the method: as §1
# [19] = target: Neu5Ac(a2-6)Gal(b1-4)GlcNAc(b1-6)[Gal(b1-3)GlcNAc(b1-3)]Gal(b1-4)Glc
# Summary of the method: as §1
# [20] = target: Neu5Ac(a2-6)Gal(b1-4)GlcNAc(b1-6)[Gal(b1-3)]GalNAc
# Summary of the method: as §1
# [21] = target: Neu5Ac(a2-8)Neu5Ac(a2-8)Neu5Ac(a2-8)Neu5Ac(a2-3)[GalNAc(b1-4)]Gal(b1-4)Glc
# Summary of the method: as §1
# [22] = target: Neu5Gc(a2-8)Neu5Gc(a2-3)Gal(b1-4)GlcNAc
# Summary of the method: as §1
binder,measurement,setting,value
PX14343C-bfa-541-26-541 (Bacteroides fragilis) (protein) KAPLDEIADDSFWSDETLVKYYVNDLYSEISVDGLQLQENRSDNSVSAQRDKYRASWFKFNYDMVSASDPQDDDVWEDYYVKVRKCNRFFERIGTSTIEESEKSRLTGEVHFLRAMFYFEMVKRYGGVILLDKVLTMEDNWEIPRSSEKECYDFILEDLKKATEMLPASYGSREKGRATKGAAYALKSRVELYDKRYEDVIKSCAEVYKLGYELVDGTTPEKYRSIWWTTNKDNKEIIFDVQYKSPDVYNNMMVCNMVTYINDKYGDRGWGGLGPTQELIDAFEMADGTPATQYSQAPADQVFDINTCGIYEGREPRFYANIVFHGSQIFFNADKGAVTVDRYLMDTPDKGDGSLTGYNVWKWIDYDNYNYPYAGAGSPDFSTNWIILRYAEIYLNDAEARLETGDVEGARKAVNMIRQRVGLPDLTESDPEKLRELIRKERRIEFAFEEQRFYDVRRWKIGPETQTTLHGVRFVSPTEFKVTKTDIRTWNDRLYLTPVPHDEIVRSSVLKQNLGY,glycan array binding signal (z-score),[1],-0.401
same,glycan array binding signal (z-score),[2],0.261
same,glycan array binding signal (z-score),[3],0.758
same,glycan array binding signal (z-score),[4],0.249
same,glycan array binding signal (z-score),Gal6S(b1-4)Glc6S,1.46
same,glycan array binding signal (z-score),[5],-0.667
same,glycan array binding signal (z-score),[6],3.4
same,glycan array binding signal (z-score),Glc(b1-4)Glc,-0.686
same,glycan array binding signal (z-score),[7],1.91
same,glycan array binding signal (z-score),[8],0.147
same,glycan array binding signal (z-score),[9],-0.553
same,glycan array binding signal (z-score),[10],0.978
same,glycan array binding signal (z-score),[11],0.246
same,glycan array binding signal (z-score),[12],0.43
same,glycan array binding signal (z-score),[13],5.05
same,glycan array binding signal (z-score),[14],3.41
same,glycan array binding signal (z-score),[15],3.29
same,glycan array binding signal (z-score),[16],0.23
same,glycan array binding signal (z-score),[17],-0.339
same,glycan array binding signal (z-score),[18],-0.036
same,glycan array binding signal (z-score),[19],5.89
same,glycan array binding signal (z-score),[20],-0.647
same,glycan array binding signal (z-score),[21],1.9
same,glycan array binding signal (z-score),[22],-0.342
